This is an account of results in PubChem BioAssay (NCI).

Where “and” joins values, the source holds several entries; their conditions need not be identical. Identical values can stand only once. This is part of a sample that, as a whole, favours compounds with a hit. Of some 83,000 tested, about 20% had one in any assay.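 Assay: single dose, 48 h. Readout: percent growth (0 = no net growth; negative = cell death). Active: <10.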 Values without a mark were called inactive. Calls of active or inactive are those of the source.

This test relates to HL-60(TB) leukemia. The test can be described thus: NCI-60 one-dose screen, 48 h (100 = growth as untreated, 0 = no growth, -100 = all killed). The settings on record: 10 µM unless noted.
Consider `CCc1ccc(C(=O)/C=C/C23c4ccccc4C(c4ccccc42)C2C(=O)NC(=O)C23)cc1` (centres undefined), for which the growth was -12.3% (active).
The figure for `C/C(=N/NC(=O)Cn1c2ccccc2c2ccncc21)c1cccs1` is 83.5%; for `O=S(=O)(NC1c2ccccc2Oc2ccccc21)c1ccccc1` it is 86.5%.
The figure for `COc1ccc(Nc2nnc(SCc3ccccc3F)s2)cc1` is 86%; for `O=c1oc2ccc(Cl)cc2c(=O)n1-c1cc(C(F)(F)F)cc(C(F)(F)F)c1` it is -20.6% (active); for `O=C(c1cc(-c2ccc(Cl)cc2)nc2ccccc12)N1N=C(c2ccccc2)CC1c1cc(-c2ccccc2)nn1-c1ccccc1` (centres undefined) it is 91.6%.
Turning to `Cc1ccc(F)c(NC(=O)Nc2ccc(-c3cccc4[nH]nc(N)c34)cc2)c1`, the growth was 7.97% (active).
In the case of `O=C(Cc1ccccc1)c1ccc(Cl)cc1` it was 111%.
As to `Cc1cc(C)cc(CCCCCCCCCCCCCCCCCC(=O)O)c1`, the growth was 71%.
In the case of `Cc1ccc(/C=C2\Oc3cc(OCC(=O)c4ccc(Cl)cc4)ccc3C2=O)cc1` it was 50.7%; in that of `Nc1ccc(N=Nc2ccc(S(=O)(=O)O)cc2)cc1S(=O)(=O)O`, 98.5% and 146%.
As for `CCCCCOc1ccc(/C=N/Nc2cc(C)nc3ccc(Br)cc23)cc1`, the growth was -2.49% (active).
The figure for `Nc1[nH]n2cc(-c3ccccc3)nc2c1N=Nc1ccc(S(N)(=O)=O)cc1` is 27.9%; for `CC1=C([Se]CC(OC(=O)CC[Se]c2ccccc2)C(=O)NCCCCCC(=O)OCc2ccccc2)C(=O)c2ccccc2C1=O` (centres undefined) it is 15.5%.
